Among all 5,500 compounds or so, about 2,000 (36%) were called active. Not shown: some 18% with an inconclusive outcome. Cut-off read from the data, not from the text of the source: active = normalized growth mostly below about 0.91 (no sharp cut-off); inconclusive = no clear call, values can overlap the other calls; inactive = mostly above about 0.92. The list shows a part of the results.
Assay: chemical genetic growth profiling, strain panel (AID 1159580);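 note: tested at 20 µM; growth read once vehicle control cultures reached saturation at 30 °C; 1 = growth at the plate median or of vehicle wells; lower values mean less growth of the strain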
Settings: growth OD
[1] = S. cerevisiae deletion strains, locus YDL101C, strain DUN1, hits give low values
[2] = S. cerevisiae deletion strains, locus YHR030C, strain SLT2, hits give low values

Measured: normalized growth

N/C(=N/OC(=O)Nc1ccccc1)c1ccc(C2SCCS2)cc1
active: S. cerevisiae deletion strains, locus YAL013W, strain DEP1, hits give low values 0.889 | S. cerevisiae deletion strains, locus YBR229C, strain ROT2, hits give low values 0.892 | [1] 0.753 | S. cerevisiae deletion strains, locus YEL061C, strain CIN8, hits give low values 0.833 | S. cerevisiae deletion strains, locus YGR078C, strain PAC10, hits give low values 0.879 | [2] 0.343 | S. cerevisiae deletion strains, locus YHR087W, strain rtc3, hits give low values 0.829 | S. cerevisiae deletion strains, locus YJR043C, strain POL32, hits give low values 0.89 | S. cerevisiae deletion strains, locus YJR075W, strain HOC1, hits give low values 0.772 | S. cerevisiae deletion strains, locus YKL190W, strain CNB1, hits give low values 0.924 | S. cerevisiae deletion strains, locus YLR039C, strain RIC1, hits give low values 0.767 | S. cerevisiae deletion strains, locus YLR085C, strain ARP6, hits give low values 0.39 | S. cerevisiae deletion strains, locus YLR262C, strain YPT6, hits give low values 0.759 | S. cerevisiae deletion strains, locus YML094W, strain GIM5, hits give low values 0.801 | S. cerevisiae deletion strains, locus YMR219W, strain ESC1, hits give low values 0.884 | S. cerevisiae deletion strains, locus YMR263W, strain SAP30, hits give low values 0.87 | S. cerevisiae deletion strains, locus YMR307W, strain GAS1, hits give low values 0.557 | S. cerevisiae deletion strains, locus YNL153C, strain GIM3, hits give low values 0.652 | S. cerevisiae deletion strains, locus YNL298W, strain CLA4 (second series), hits give low values 0.797 | S. cerevisiae deletion strains, locus YNR030W, strain Alg12, hits give low values 0.81 | S. cerevisiae deletion strains, locus YPL055C, strain LGE1, hits give low values 0.694 | S. cerevisiae deletion strains, locus YPR135W, strain CTF4, hits give low values 0.436
inactive: S. cerevisiae deletion strains, locus YDL134C, strain PPH21, hits give low values 0.972 | S. cerevisiae deletion strains, locus YDR150W, strain NUM1, hits give low values 0.851 | S. cerevisiae deletion strains, locus YGR229C, strain SMI1, hits give low values 1.01 | S. cerevisiae deletion strains, locus YNL322C, strain KRE1, hits give low values 0.991 | S. cerevisiae strains, strain wild type, hits give low values 0.988

N/C(=N/O)c1ccc(Oc2ccc(C3SCCS3)cc2)c([N+](=O)[O-])c1
inactive: S. cerevisiae deletion strains, locus YAR019C, strain CDC15, hits give low values 1.01 | S. cerevisiae deletion strains, locus YBL105C, strain PKC1, hits give low values 0.992 | S. cerevisiae deletion strains, locus YBR135W, strain CKS1, hits give low values 0.979 | S. cerevisiae deletion strains, locus YBR136W, strain MEC1, hits give low values 1.01 | S. cerevisiae deletion strains, locus YBR160W, strain CDC28, hits give low values 0.997 | S. cerevisiae deletion strains, locus YDL017W, strain CDC7, hits give low values 0.992 | S. cerevisiae deletion strains, locus YDL028C, strain MPS1, hits give low values 1.01 | [1] 0.991 | S. cerevisiae deletion strains, locus YDL108W, strain KIN28, hits give low values 0.99 | S. cerevisiae deletion strains, locus YDL132W, strain cdc53, hits give low values 0.973 | S. cerevisiae deletion strains, locus YDL214C, strain PRR2, hits give low values 0.992 | S. cerevisiae deletion strains, locus YDR052C, strain DBF4, hits give low values 0.992 | S. cerevisiae deletion strains, locus YDR054C, strain cdc34, hits give low values 0.988 | S. cerevisiae deletion strains, locus YDR226W, strain ADK1, hits give low values 0.998 | S. cerevisiae deletion strains, locus YDR477W, strain SNF1, hits give low values 1.01 | S. cerevisiae deletion strains, locus YER123W, strain YCK3, hits give low values 1.01 | S. cerevisiae deletion strains, locus YER133W, strain GLC7, hits give low values 0.994 | S. cerevisiae deletion strains, locus YFL009W, strain cdc4, hits give low values 0.992 | S. cerevisiae deletion strains, locus YFL029C, strain CAK1, hits give low values 1 | S. cerevisiae deletion strains, locus YFR003C, strain YPI1, hits give low values 0.985 | S. cerevisiae deletion strains, locus YFR019W, strain FAB1, hits give low values 1.02 | S. cerevisiae deletion strains, locus YFR028C, strain CDC14, hits give low values 1 | S. cerevisiae deletion strains, locus YGR040W, strain KSS1, hits give low values 1 | S. cerevisiae deletion strains, locus YGR052W, strain FMP48, hits give low values 1.07 | S. cerevisiae deletion strains, locus YGR092W, strain DBF2, hits give low values 0.993 | [2] 0.874 | S. cerevisiae deletion strains, locus YHR079C, strain IRE1, hits give low values 1.06 | S. cerevisiae deletion strains, locus YHR082C, strain KSP1, hits give low values 1.12 | S. cerevisiae deletion strains, locus YHR205W, strain SCH9, hits give low values 1.01 | S. cerevisiae deletion strains, locus YIL147C, strain SLN1, hits give low values 0.996 | S. cerevisiae deletion strains, locus YJL095W, strain BCK1, hits give low values 1.01 | S. cerevisiae deletion strains, locus YJL128C, strain PBS2, hits give low values 0.93 | S. cerevisiae deletion strains, locus YJL157C, strain FAR1, hits give low values 1.01 | S. cerevisiae deletion strains, locus YJR016C, strain ILV3, hits give low values 0.993 | S. cerevisiae deletion strains, locus YJR066W, strain TOR1 (second series), hits give low values 1.01 | S. cerevisiae deletion strains, locus YJR066W, strain TOR1, hits give low values 1.02 | S. cerevisiae deletion strains, locus YKL048C, strain ELM1, hits give low values 0.988 | S. cerevisiae deletion strains, locus YKL067W, strain YNK1, hits give low values 0.981 | S. cerevisiae deletion strains, locus YKL101W, strain HSL1, hits give low values 0.986 | S. cerevisiae deletion strains, locus YKL193C, strain SDS22, hits give low values 0.979 | S. cerevisiae deletion strains, locus YKL203C, strain TOR2, hits give low values 1.11 | S. cerevisiae deletion strains, locus YLR113W, strain HOG1, hits give low values 1.02 | S. cerevisiae deletion strains, locus YLR133W, strain CKI1, hits give low values 1.01 | S. cerevisiae deletion strains, locus YLR403W, strain SFP1, hits give low values 1.05 | S. cerevisiae deletion strains, locus YML070W, strain DAK1, hits give low values 1.01 | S. cerevisiae deletion strains, locus YMR001C, strain CDC5, hits give low values 1 | S. cerevisiae deletion strains, locus YMR205C, strain PFK2 (second series), hits give low values 0.994 | S. cerevisiae deletion strains, locus YMR277W, strain FCP1, hits give low values 0.995 | S. cerevisiae deletion strains, locus YNL006W, strain LST8, hits give low values 0.988 | S. cerevisiae deletion strains, locus YNL020C, strain ARK1, hits give low values 1.03 | S. cerevisiae deletion strains, locus YNL161W, strain CBK1, hits give low values 0.981 | S. cerevisiae deletion strains, locus YNL183C, strain NPR1, hits give low values 1.08 | S. cerevisiae deletion strains, locus YNL207W, strain RIO2, hits give low values 0.984 | S. cerevisiae deletion strains, locus YNL222W, strain SSU72, hits give low values 0.979 | S. cerevisiae deletion strains, locus YNL307C, strain MCK1 (second series), hits give low values 1.02 | S. cerevisiae deletion strains, locus YOL078W, strain AVO1, hits give low values 0.978 | S. cerevisiae deletion strains, locus YOL136C, strain PFK27, hits give low values 1.02 | S. cerevisiae deletion strains, locus YOR061W, strain CKA2, hits give low values 0.995 | S. cerevisiae deletion strains, locus YOR119C, strain RIO1, hits give low values 1.04 | S. cerevisiae deletion strains, locus YOR231W, strain MKK1, hits give low values 1.03 | S. cerevisiae deletion strains, locus YOR329C, strain SCD5, hits give low values 0.991 | S. cerevisiae deletion strains, locus YPL031C, strain PHO85, hits give low values 0.998 | S. cerevisiae deletion strains, locus YPL153C, strain RAD53, hits give low values 0.988 | S. cerevisiae deletion strains, locus YPL204W, strain HRR25, hits give low values 1 | S. cerevisiae deletion strains, locus YPL209C, strain IPL1, hits give low values 0.984 | S. cerevisiae deletion strains, locus YPL256C, strain CLN2, hits give low values 0.995 | S. cerevisiae deletion strains, locus YPR025C, strain CCL1, hits give low values 0.985 | S. cerevisiae deletion strains, locus YPR106W, strain ISR1, hits give low values 0.994 | S. cerevisiae deletion strains, locus YPR111W, strain DBF20, hits give low values 0.978 | S. cerevisiae deletion strains, strain NNK1, hits give low values 0.995 | S. cerevisiae deletion strains, strain TSCII, hits give low values 1.01

From PubChem BioAssay AID1159580 (chemical genetic matrix, 2015)
